Reference: PubChem BioAssay AID1626 (SRMLSC, 2009)
About 2,000 (0.91%) of roughly 220,000 compounds were called active. Another 2% or so got no clear call; they are omitted. Not all results are given here. Entries with a potency or affinity are not part of this list. Unmarked numbers belong to inactive results. No stated cut-off is given here; in the data, inconclusive means inhibition above about 80% without an active follow-up result; inactive means below that; test concentration not stated here.

assay: M. tuberculosis H37Rv growth inhibitors, H37Rv strain (AID 1626); details: stronger effect = higher value, concentration not given here;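 further: bacteria incubated seven days before Alamar blue readout; 0% = bacteria only wells and 100% = bacteria with antibiotic wells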

| Structure (SMILES) | inhibition [%] |
| --- | --- |
| Cc1ccc(NCc2nc3ccccc3n2C)cc1 | 6.89 |
| Cc1cccc(NCc2nc3ccccc3n2C)c1 | -0.92 |
| Cn1c(Cl)nc2ccccc21 | -1.9 |
| Cn1c(CNc2ccccc2)nc2ccccc21 | 5.08 |
| CCCCn1c(/N=C/c2ccc(N(C)C)cc2)nc2ccccc21 | -13.8 |
| CN(C)c1ccc(-c2nc3ccccc3n2C)cc1 | -2.73 |
| CC(=O)Nc1nc(=S)n(-c2ccccc2)[nH]1 | -1.91 |
| COC(=O)C1CCN(C(=O)COC(=O)CC(NC(C)=O)c2ccccc2)CC1 (stereo not drawn) | -3.65 |
| Fc1cccc2sc(N3CCCCC3)nc12 | -9.23 |
| COc1ccccc1NC(=O)CCc1nc(-c2ccccc2F)no1 | 2 |
| O=C(NC1=NC2CCCCC2N1)c1ccccc1 (stereo not drawn) | 1.79 |
| Cc1ccc(C2=Nc3ccccc3N=C(c3ccc([N+](=O)[O-])cc3)C2)c(O)c1 | 0.53 |
| Cc1ccc(O)c(C2=Nc3ccccc3N=C(c3cccc([N+](=O)[O-])c3)C2)c1 | 3.86 |
| CCc1cccc(CC)c1NC(=S)Nc1cccc(Cl)c1Cl | 2.37 |
| CCCn1nc(C(=O)Nc2nc3ccccc3[nH]2)c2ccccc2c1=O | 59.6 |
| CCCCCn1c(=O)c(-c2nc3ccccc3[nH]2)c(O)c2ccccc21 | 52.9 |
| CCn1c(=O)c(C(=O)Nc2ccccn2)c(O)c2ccccc21 | -3.43 |
| CCn1c(=O)c(-c2nc3ccccc3[nH]2)c(O)c2ccccc21 | 43.3 |
| CC1Cc2ccccc2N1C(=O)c1ccc(N2CCCC2)c([N+](=O)[O-])c1 (stereo not drawn) | 4.46 |
| CCN(C(=O)CSc1nc(-c2ccccc2)c(-c2ccccc2)[nH]1)C1CCS(=O)(=O)C1 (stereo not drawn) | 0.12 |
| CSc1ncccc1C(=O)OCC(=O)N(CC(C)C)C1CCS(=O)(=O)C1 (stereo not drawn) | -5.78 |
| CCCn1c(SCC(=O)Nc2ccc(OC)cc2[N+](=O)[O-])n[nH]c1=O | 1.11 |
| O=C1Nc2ccccc2N(O)N1c1ccc(Cl)cc1 | -3.86 |
| O=C(C1=C[C@@H](C2CC2)C[C@@H](OCc2ccc(CO)cc2)O1)N1CCN(Cc2ccccc2)CC1 | 0.13 |
| O=C(CCC(=O)N1CCN(c2ccccn2)CC1)Nc1nnc(C(F)(F)F)s1 | -6.15 |

| Structure (SMILES) | inhibition [%] |
| --- | --- |
| COc1ccccc1N1CCN(C(=O)COc2ccc(S(=O)(=O)NC(C)(C)C)cc2)CC1 | 0.98 |
| CN1CC=C(c2c[nH]c3ccccc23)CC1 | -7.46 |
| O=C(Nc1ccc2c(c1)OCO2)c1ccc(Br)s1 | 9.98 |
| CCC(=O)Nc1nnc(-c2ccco2)o1 | 10.2 |
| O=C(Nc1nnc(-c2ccco2)o1)c1ccc(N2C(=O)CCC2=O)cc1 | -1.43 |
| CC(=O)Nc1nnc(-c2ccco2)o1 | 0.62 |
| Cc1nn(-c2ccccc2)c(C)c1C(=O)Nc1ccc(N2CCOCC2)cc1 | -4.12 |
| CCN(c1ccccc1)S(=O)(=O)c1ccc(C(=O)Nc2nnc(-c3ccco3)o2)cc1 | 61.3 |
| O=C(Nc1nnc(-c2ccco2)o1)C1CC1 | 4.4 |
| CN(C)S(=O)(=O)c1ccc(C(=O)Nc2nnc(-c3ccco3)o2)cc1 | -14.7 |
| O=C(Nc1nnc(-c2ccco2)o1)c1ccc(S(=O)(=O)N2CCCC2)cc1 | 41.6 |
| COCCCNC(=O)CN(c1cc(Cl)ccc1OC)S(=O)(=O)c1ccc(C)c([N+](=O)[O-])c1 | -9.07 |
| O=C(c1ccco1)N1CCN(c2ccc(S(=O)(=O)N3CCCC3)cc2)CC1 | -12.6 |
| Cc1ccc(NCCNc2ccc(C)cc2)cc1 | 5.4 |
| C[N+](C)(CC#Cc1ccccc1)CC(=O)c1ccc(Cl)cc1 | 0.9 |
| Cc1ccc(-c2cc(C(=O)N/N=C/c3c(C)nn(C)c3C)c3ccccc3n2)c(C)c1 | -2.59 |
| CCCc1nnc2n1N=C(c1ccc([N+](=O)[O-])cc1)CS2 | 3 |
| Cc1cccc(NC(=O)c2ccc([N+](=O)[O-])s2)c1C | 53.1 |
| Cc1cccc(C(=O)Nc2nnc(-c3ccncc3)o2)c1 | 62.6 |
| O=C(Cc1ccccc1)Nc1nnc(-c2ccco2)o1 | 1.37 |
| O=C(Nc1ccncc1)c1ccc2ccccc2c1 | 1.37 |
| Cn1nnc(NC(=O)c2ccc3ccccc3c2)n1 | 0.14 |
| Cc1cccc(C)c1NC(=O)c1ccc([N+](=O)[O-])s1 | 11.5 |
| O=C(Nc1nnc(-c2ccco2)o1)c1cccc(N2C(=O)CCC2=O)c1 | 2.38 |
| O=C(COc1ccccc1)Nc1nnc(-c2ccco2)o1 | -3.85 |

| Structure (SMILES) | inhibition [%] |
| --- | --- |
| COc1ccc(OC)c2c(C)cc(N3CCN(C(=O)c4ccc(F)cc4)CC3)nc12 | 8.6 |
| O=C(/C=C/c1ccco1)Nc1ccccc1N1CCCCC1 | 10.2 |
| Cc1c(NC(=S)N/C(=N/S(=O)(=O)c2ccc(Cl)cc2)c2ccccc2)c(=O)n(-c2ccccc2)n1C | 3.87 |
| Cc1ccc(S(=O)(=O)Nc2cccc(C(=O)Nc3cc(C)ccn3)c2)cc1 | 7.87 |
| Cc1ccc(C2=NC3(CCCCCC3)NC2=S)cc1 | 7.91 |
| Clc1cccc(-c2ccc(C=Nc3ccc(N4CCOCC4)cc3)o2)c1 | 32.1 |
| Cc1ccc(Cl)cc1-c1ccc(C=Nc2ccc(N3CCOCC3)cc2)o1 | 9.51 |
| COc1cccc(CN2CCCCC2C(=O)O)c1 (stereo not drawn) | -3.4 |
| Clc1cccc(-c2nc(NCCCN3CCOCC3)c3ccccc3n2)c1 | 15 |
| Clc1ccc(-c2nc(NCCN3CCOCC3)c3ccccc3n2)cc1 | 11.1 |
| COc1ccc(-c2nn(-c3ccccc3C)cc2CNC(C)c2cn(C)nc2C)cc1F (stereo not drawn) | -2.3 |
| COc1ccc(NC(=O)CSc2nnc(Cn3c(=O)sc4ccccc43)n2C)cc1OC | -2.38 |
| CCOC(=O)c1sc2nc(C)n(N)c(=O)c2c1C | 3.43 |
| CCOC(=O)c1sc2nc(Cc3ccc(Cl)cc3)[nH]c(=S)c2c1C | 62.6 |
| CCC(=NCc1ccc2c(c1)OCO2)c1c(O)n(C)c(=O)n(C)c1=O | -0.05 |
| Clc1cccc(Cl)c1/C=N/Nc1c(Cl)cncc1Cl | -5.97 |
| COc1ccc(/C=C2\C(=O)c3ccccc3OC2c2ccccc2)cc1 (stereo not drawn) | 0.26 |
| O=C(N/N=C/c1ccc[nH]1)c1ccccc1O | -6.87 |
| Cc1ccc(N=Cc2ccc[nH]2)c(O)c1 | -2.8 |
| Cc1ccc(CCSc2ccc(F)cc2)cn1 | 0.68 |
| O=C(O)CCc1ccc(-c2ccc(Cl)cc2)o1 | 62.7 |
| CN1CCN(Cc2ccc(-c3ccc(Cl)cc3)o2)CC1 | 4.34 |
| O=C(COCC(=O)N1CCOCC1)N1CCOCC1 | -0.86 |
| COc1ccc(OC)c(-n2nnnc2SCC(=O)Nc2nc(C)c(C)s2)c1 | -6.27 |
| COc1ccc(C(=O)Nc2ccccc2Cc2ccccc2)c(OC)c1 | 12.6 |

| Structure (SMILES) | inhibition [%] |
| --- | --- |
| CCOCCOC(=O)c1ccc(-n2cnc(C)n2)nc1 | 1.52 |
| C=CCOC(=O)c1ccc(-n2cnc(C)n2)nc1 | 34.4 |
| CC(C)CN1CCN(Cc2ccc(Oc3ncccn3)cc2)CC1CCO (stereo not drawn) | -12.7 |
| Cc1ccc(CNC(=O)c2ccc(Br)o2)cc1 | 6.85 |
| O=C(NCc1cccnc1)c1ccc([N+](=O)[O-])o1 | 9.87 |
| O=C(Nc1ccc2oc(-c3cccnc3)nc2c1)c1ccco1 | -0.84 |
| Cc1ccccc1NC(=O)c1ccc([N+](=O)[O-])o1 | -5.26 |
| O=C(Nc1cccc(NC(=O)c2cccs2)c1)c1ccco1 | -1.16 |
| Cc1cccc(NC(=O)COC(=O)c2ccc([N+](=O)[O-])o2)c1C | -1.87 |
| COc1cc(NC(=O)c2ccc([N+](=O)[O-])o2)ccc1NC(=O)c1cccs1 | 11.9 |
| O=C(Nc1ccc2oc(-c3cccnc3)nc2c1)c1ccc(Br)o1 | -4.68 |
| O=C(NCCCN1CCOCC1)C(C(=O)NCCCN1CCOCC1)c1ncc(C(F)(F)F)cc1Cl | -6.54 |
| O=C1CC(C(=O)O)S/C(=N\N=C\c2ccc(Br)cc2)N1 (stereo not drawn) | -6.35 |
| COc1cccc(OC)c1C(=O)NNC(=O)c1ccc(F)cc1 | -2.49 |
| COc1ccccc1CN1C[C@@H]2C[C@@H](c3cccc(C)c3)N3CCC[C@@]23C1=O | 4.89 |
| CCN(CC)S(=O)(=O)c1ccc(N/N=C(\C)c2ccc3c(c2)OCO3)c([N+](=O)[O-])c1 | 2.18 |
| NC(=O)N/N=C/c1coc2ccc(O)cc2c1=O | -3.42 |
| O=C(Nc1ncccn1)c1ccc([N+](=O)[O-])o1 | 0.82 |
| Cc1cccc(NC(=O)c2ccc([N+](=O)[O-])o2)n1 | 3.18 |
| Cc1ccnc(NC(=O)c2ccc([N+](=O)[O-])o2)c1 | 5.02 |
| Cc1cc(C)nc(NC(=O)c2ccc([N+](=O)[O-])o2)n1 | -5.31 |
| Cc1cccnc1NC(=O)c1ccc([N+](=O)[O-])o1 | 2.32 |
| NS(=O)(=O)c1ccc(O)c(NC(=O)c2ccc([N+](=O)[O-])o2)c1 | -1.93 |
